# Source: PubChem BioAssay AID1159580 (chemical genetic matrix, 2015)
# Out of some 5,500 compounds screened, about 2,000 (36%) were called active. Inconclusive results (about 18%) are left out. This is one part of the list. A number with no mark means an inactive call. Cut-off read from the data, not from the text of the source: active = normalized growth mostly below about 0.91 (no sharp cut-off); inconclusive = no clear call, values can overlap the other calls; inactive = mostly above about 0.92.
# Experiment: chemical genetic growth profiling, strain panel (AID 1159580);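 note: tested at 20 µM; growth read once vehicle control cultures reached saturation at 30 °C; 1 = growth at the plate median or of vehicle wells; lower values mean less growth of the strain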
# Conditions: S. cerevisiae deletion strains, growth OD
smiles,measurement,setting,value
CC1=CC(=O)C(CCOCCC2=CC(=O)C(C)=CC2=O)=CC1=O,normalized growth,"locus YAR019C, strain CDC15, active compounds read low",0.981
same,normalized growth,"locus YBL105C, strain PKC1, active compounds read low",0.99
same,normalized growth,"locus YBR135W, strain CKS1, active compounds read low",0.985
same,normalized growth,"locus YBR136W, strain MEC1, active compounds read low",0.982
same,normalized growth,"locus YBR160W, strain CDC28, active compounds read low",0.983
same,normalized growth,"locus YDL017W, strain CDC7, active compounds read low",0.992
same,normalized growth,"locus YDL028C, strain MPS1, active compounds read low",0.981
same,normalized growth,"locus YDL101C, strain DUN1, active compounds read low",0.973
same,normalized growth,"locus YDL108W, strain KIN28, active compounds read low",0.983
same,normalized growth,"locus YDL132W, strain cdc53, active compounds read low",0.988
same,normalized growth,"locus YDL214C, strain PRR2, active compounds read low",0.701
same,normalized growth,"locus YDR052C, strain DBF4, active compounds read low",0.991
same,normalized growth,"locus YDR054C, strain cdc34, active compounds read low",0.986
same,normalized growth,"locus YDR226W, strain ADK1, active compounds read low",0.979
same,normalized growth,"locus YDR477W, strain SNF1, active compounds read low",0.706
same,normalized growth,"locus YER123W, strain YCK3, active compounds read low",0.806
same,normalized growth,"locus YER133W, strain GLC7, active compounds read low",0.765
same,normalized growth,"locus YFL009W, strain cdc4, active compounds read low",0.993
same,normalized growth,"locus YFL029C, strain CAK1, active compounds read low",0.987
same,normalized growth,"locus YFR003C, strain YPI1, active compounds read low",0.989
same,normalized growth,"locus YFR019W, strain FAB1, active compounds read low",0.864
same,normalized growth,"locus YFR028C, strain CDC14, active compounds read low",0.985
same,normalized growth,"locus YGR040W, strain KSS1, active compounds read low",0.739
same,normalized growth,"locus YGR052W, strain FMP48, active compounds read low",0.7
same,normalized growth,"locus YGR092W, strain DBF2, active compounds read low",0.917
same,normalized growth,"locus YHR079C, strain IRE1, active compounds read low",1.07
same,normalized growth,"locus YHR082C, strain KSP1, active compounds read low",0.444 (active)
same,normalized growth,"locus YHR205W, strain SCH9, active compounds read low",0.958
same,normalized growth,"locus YIL147C, strain SLN1, active compounds read low",0.984
same,normalized growth,"locus YJL095W, strain BCK1, active compounds read low",0.863
same,normalized growth,"locus YJL128C, strain PBS2, active compounds read low",0.934
same,normalized growth,"locus YJR016C, strain ILV3, active compounds read low",0.987
same,normalized growth,"locus YJR066W, strain TOR1 (second series), active compounds read low",0.804
same,normalized growth,"locus YJR066W, strain TOR1, active compounds read low",0.502
same,normalized growth,"locus YKL048C, strain ELM1, active compounds read low",0.981
same,normalized growth,"locus YKL067W, strain YNK1, active compounds read low",0.857
same,normalized growth,"locus YKL101W, strain HSL1, active compounds read low",0.945
same,normalized growth,"locus YKL193C, strain SDS22, active compounds read low",0.995
same,normalized growth,"locus YKL203C, strain TOR2, active compounds read low",0.976
same,normalized growth,"locus YLR113W, strain HOG1, active compounds read low",0.685 (active)
same,normalized growth,"locus YLR133W, strain CKI1, active compounds read low",0.953
same,normalized growth,"locus YLR403W, strain SFP1, active compounds read low",0.938
same,normalized growth,"locus YML070W, strain DAK1, active compounds read low",0.866
same,normalized growth,"locus YMR001C, strain CDC5, active compounds read low",0.984
same,normalized growth,"locus YMR205C, strain PFK2 (second series), active compounds read low",0.97
same,normalized growth,"locus YMR277W, strain FCP1, active compounds read low",0.987
same,normalized growth,"locus YNL006W, strain LST8, active compounds read low",0.996
same,normalized growth,"locus YNL020C, strain ARK1, active compounds read low",0.959
same,normalized growth,"locus YNL161W, strain CBK1, active compounds read low",0.986
same,normalized growth,"locus YNL183C, strain NPR1, active compounds read low",0.793
same,normalized growth,"locus YNL207W, strain RIO2, active compounds read low",0.992
same,normalized growth,"locus YNL222W, strain SSU72, active compounds read low",0.99
same,normalized growth,"locus YNL307C, strain MCK1 (second series), active compounds read low",0.969
same,normalized growth,"locus YOL078W, strain AVO1, active compounds read low",0.989
same,normalized growth,"locus YOL136C, strain PFK27, active compounds read low",0.818
same,normalized growth,"locus YOR061W, strain CKA2, active compounds read low",0.946
same,normalized growth,"locus YOR119C, strain RIO1, active compounds read low",0.972
same,normalized growth,"locus YOR231W, strain MKK1, active compounds read low",1.05
same,normalized growth,"locus YOR329C, strain SCD5, active compounds read low",0.999
same,normalized growth,"locus YPL031C, strain PHO85, active compounds read low",0.778
same,normalized growth,"locus YPL153C, strain RAD53, active compounds read low",0.909
same,normalized growth,"locus YPL204W, strain HRR25, active compounds read low",0.899
same,normalized growth,"locus YPL209C, strain IPL1, active compounds read low",0.991
same,normalized growth,"locus YPL256C, strain CLN2, active compounds read low",0.234 (active)
same,normalized growth,"locus YPR025C, strain CCL1, active compounds read low",0.991
same,normalized growth,"locus YPR106W, strain ISR1, active compounds read low",0.986
same,normalized growth,"locus YPR111W, strain DBF20, active compounds read low",0.98
same,normalized growth,"strain NNK1, active compounds read low",0.993
same,normalized growth,"strain TSCII, active compounds read low",0.991
CCOC(=O)C1=C(C)NC(=S)NC1c1cccc(O)c1 (stereo not drawn),normalized growth,"locus YAL013W, strain DEP1, active compounds read low",0.995
same,normalized growth,"locus YAL040C, strain CLN3, active compounds read low",0.985
same,normalized growth,"locus YCL061C, strain MRC1 (second series), active compounds read low",1
same,normalized growth,"locus YDR363W, strain ESC2, active compounds read low",1
same,normalized growth,"locus YER002W, strain NOP16, active compounds read low",0.989
same,normalized growth,"locus YGR078C, strain PAC10, active compounds read low",1
same,normalized growth,"locus YNL153C, strain GIM3, active compounds read low",0.976
same,normalized growth,"locus YNL175C, strain NOP13, active compounds read low",0.995
same,normalized growth,"locus YNL197C, strain WHI3, active compounds read low",0.99
same,normalized growth,"locus YNL224C, strain SQS1, active compounds read low",0.996
same,normalized growth,"locus YNL322C, strain KRE1, active compounds read low",0.997
same,normalized growth,"locus YOR083W, strain WHI5 (second series), active compounds read low",0.968
same,normalized growth,"locus YPL055C, strain LGE1, active compounds read low",0.991
same,normalized growth,"locus YPL241C, strain CIN2, active compounds read low",1
